MRP-1 activ = activators of MRP-1. H69AR cells + doxorubicin, viability rescue, CellTiter-Glo. viability increase, % at 10 µM. 140,000 compounds, 0.61% hits. AID 799;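 active = viability gain under doxorubicin at or above a set limit, the compound median plus 3 SD, cut at about 4.7% in these data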;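 note: MRP-1 overexpressing cells given doxorubicin 25 µM after compound pretreatment; 18-22 h compound pretreatment then 72 h with doxorubicin before readout; 0% = doxorubicin-only wells and 100% = vehicle-treated cells without doxorubicin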
MRP reversal = MRP-mediated drug resistance reversal; H69AR cells + 2 uM doxorubicin, CellTiter-Glo, 72 h; 85,000 compounds, 0.04% hits; differential viability (reversal), % at 10 µM;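 active = viability drop by adding the cancer drug above about 55%, with treated viability meeting a 40% cutoff, limit read from the data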;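 note: viability without doxorubicin minus viability with 2 µM doxorubicin for each compound; larger differential means the compound sensitizes cells more to doxorubicin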
Phagocytosis inh = inhibitors of macrophage phagocytosis. J774A.1 macrophage IgG-bead phagocytosis, imaging. inhibition, % at 5 µM. 110,000 compounds, 0.07% hits. AID 1029;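 active = inhibition above the mean of the plate negative controls plus 5 SD, cut at about 13% in these data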;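 note: phagocytic index as fraction of beads internalized from green versus red external bead signal; plate controls were DMSO negative control for no effect and cytochalasin-D positive control for full effect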
An asterisk follows results filed as active; . = not tested or not shown. This is a sample that favours compounds with a hit; in the whole collection about 0.69% have one here.

SMILES | MRP-1 activ | MRP reversal | Phagocytosis inh
COc1cccc(-c2csc(NC(=O)Oc3ccccc3)n2)c1 | 7.5* | . | 1
CCOC(=O)c1ccc(NC(=O)C2CCN(C(=O)c3ccc(OC)c(OC)c3)CC2)cc1 | 11* | -2 | .
COCCN(C(=O)Cc1cccs1)c1nnc(-c2cccnc2)s1 | -1 | -1 | -1
O=C(COC(=O)c1ccccc1Nc1ccc(SC(F)F)cc1)NCc1ccco1 | -1 | . | .
Cc1sc2nc(C3CC3)nc(N3CCN(S(=O)(=O)c4ccc(F)cc4)CC3)c2c1C | 6.6* | -21 | 0
COc1ccc(-n2ncc3c(=O)n(CC(=O)N4c5ccccc5CC4C)cnc32)cc1 (configuration not stated) | 5.9* | -2 | .
Oc1c(C=Nc2cccc3cccnc23)sc2ccccc12 | -6 | -6 | 0
O=C(Nc1ccc(Cl)cc1)C1CCCN(S(=O)(=O)c2cnc[nH]2)C1 (configuration not stated) | 4.9* | 11 | 0
COc1ccc(Nc2nnc(Cc3ccccc3)c(=O)[nH]2)c(OC)c1 | -5 | 1 | 0
CCN(CC)S(=O)(=O)c1cccc(NC(=O)CCSc2ccc(Cl)cc2)c1 | 5.5* | . | .
O=C(CSCc1ccc(F)cc1)Nc1ccccc1 | -1 | . | 0
Cc1ccc(N=C2S/C(=C\c3cn(CC(=O)O)c4ccccc34)C(=O)N2C)cc1 | -3 | . | -2
O=C(CCCN1C(=O)c2cccc3cccc(c23)C1=O)N1CCc2ccccc2C1 | -2 | 2 | .
COc1ccc(N2CCN(Cc3nc(N)nc(Nc4ccc(C)c(Cl)c4)n3)CC2)cc1 | -2 | -28 | -1
Cc1cc(S(=O)(=O)N(Cc2cccs2)Cc2ccccc2F)ccc1-n1cnnn1 | -2 | . | -6
Cc1nc(/C=C/c2ccccc2)[nH]c(=O)c1-c1ccccc1 | -2 | . | -6
O=C(Nc1cccc([N+](=O)[O-])c1)c1[nH]ncc1Cl | 6.1* | . | -1
NNC(=O)CN1C(c2cccc(Cl)c2)=Nc2ccc(Br)cc2C1c1ccccc1 (configuration not stated) | 1 | . | 0
Cc1nc(NC(C)C)c2cnn(CCc3ccccc3)c2n1 | 0 | . | -1
CCCC(=O)c1ccc(N2CCOCC2)c(F)c1 | -2 | . | -2
Cc1cccc(C(=O)c2cnc3ccccc3c2-c2ccccc2)c1 | 5.0* | . | 1
N#Cc1c(-c2ccccc2)nc(SCC(=O)Nc2ccccc2)[nH]c1=O | 9.6* | . | -9
N#Cc1c(N)n(CCOC(=O)c2cccc([N+](=O)[O-])c2)c2nc3ccccc3nc12 | -2 | . | 2
Cc1ccc(S(=O)(=O)NC(=O)c2cc(C)n(-c3ccccc3)c2C)cc1 | -2 | . | -13
Cc1cc(C)c2[nH]c(=O)c(CN(CC3CCCO3)S(=O)(=O)c3ccc4c(c3)OCCO4)cc2c1 (configuration not stated) | 1 | -4 | 1
SMILES | MRP-1 activ | MRP reversal | Phagocytosis inh
COc1ccc(/C=N/Nc2nc(-c3ccc(Cl)cc3)cc(C(F)(F)F)n2)cc1OC | 5.6* | . | -19
CCOC(=O)c1cnn(-c2cc(Oc3ccccc3)ncn2)c1N | 0 | . | .
Cc1cc(NC(=O)c2cccc(COc3ccc(Br)cc3)c2)no1 | -1 | 14 | 0
C[C@H](C(=O)C=[N+]=[N-])N1C(=O)c2ccccc2C1=O | 12* | -1 | 0
CCC1(C)Cc2c(sc3nnn(CC(=O)Nc4ccc(C)cc4)c(=O)c23)CO1 (configuration not stated) | 9.7* | . | 1
CCc1nnc(NC(=O)CCC(=O)NC2CCCc3ccccc32)s1 (configuration not stated) | 0 | . | .
Cc1ccc(-n2c(C)nnc2SCC(=O)Nc2ccccc2)cc1 | 5.9* | 8 | .
O=C(O)C1CCCCC1C(=O)NCCc1ccc(Cl)cc1 (configuration not stated) | 2 | -3 | 0
O=C(Nc1cccnc1)c1cc(-c2ccc3c(c2)OCO3)on1 | 0 | 8 | 1
COc1ccc(Cn2c(O)c(C=Nc3ccc(OC)cc3)c3ccccc3c2=O)cc1 | 6.4* | . | -3
C=CCOc1ccc(CNc2ccc(NC(=O)CC(C)C)cc2)cc1OC | 18* | . | -4
Cc1cccc(Nc2nnc(SCC(=O)Nc3cccnc3Cl)s2)c1 | 8.1* | . | 1
CC(=O)Oc1ccc2c(=O)c(Oc3ccccc3)coc2c1OC(C)=O | 1 | . | 0
CC(C(=O)O)c1ccc(N2Cc3ccccc3C2=O)cc1 (configuration not stated) | -1 | . | .
O=C(CC1C(=O)N(c2ccccc2)C(=S)N1c1ccccc1)c1ccccc1 (configuration not stated) | -2 | . | -5
O=C(Nc1ccc(Cl)cc1)N1CCC(c2nc(-c3ccccc3Cl)no2)CC1 | 0 | -18 | 1
CSCC[C@H](NC(=O)CCNC(C)=O)c1nc2ccccc2[nH]1 | -1 | 0 | -2
Cc1cccc(Nc2nnc(SCC(=O)Nc3cccc(S(=O)(=O)N4CCCCC4)c3)s2)c1 | -1 | . | -11
COc1ccc(N(C(=O)c2ccco2)C(C(=O)NC2CCCCC2)c2cccs2)cc1OC (configuration not stated) | -2 | 1 | .
Cc1ccc(/C(=N\O)c2oc3c(C)c4oc(=O)cc(C)c4cc3c2C)cc1 | -7 | -5 | .
COc1ccc(NC(=S)N2CCNC(=O)C2CC(=O)Nc2cccc(Cl)c2C)cc1 (configuration not stated) | -3 | . | -6

Screens (PubChem BioAssay)
